Screens as filed in PubChem.
An excerpt weighted towards active compounds, which were near 3.5% of everything screened.
MITF inh: human MITF inhibition, primary screen; O75030; AlphaScreen MITF homodimerization, bead proximity signal; inhibition, % at 2.6 µM; 650,000 tested, 0.91% active; AID 1259374; in the data active = inhibition above about 50%;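 also: 0% = vehicle wells with protein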
TEAD-YAP inh: TEAD-YAP interaction inhibition; 640,000 tested, 1.4% active; HEK-TIYL cells, TEAD-Gal4/YAP UAS-luciferase luminescence; inhibition, % at 9.12 µM; in the data active = inhibition above about 32%;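 also: 0% = median of test compound wells and 100% = reference inhibitor wells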
GPR151 activ: activators of human GPR151. Q8TDV0. PathHunter beta-arrestin GPR151 cells, luminescence. activation, % at 11.2 µM. 650,000 tested, 1% active. AID 1508602; in the data active = activation above about 4.9%;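 also: 0% = median of compound wells and 100% = cells with positive control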
Target sequence (Q8TDV0 whole entry, looked up): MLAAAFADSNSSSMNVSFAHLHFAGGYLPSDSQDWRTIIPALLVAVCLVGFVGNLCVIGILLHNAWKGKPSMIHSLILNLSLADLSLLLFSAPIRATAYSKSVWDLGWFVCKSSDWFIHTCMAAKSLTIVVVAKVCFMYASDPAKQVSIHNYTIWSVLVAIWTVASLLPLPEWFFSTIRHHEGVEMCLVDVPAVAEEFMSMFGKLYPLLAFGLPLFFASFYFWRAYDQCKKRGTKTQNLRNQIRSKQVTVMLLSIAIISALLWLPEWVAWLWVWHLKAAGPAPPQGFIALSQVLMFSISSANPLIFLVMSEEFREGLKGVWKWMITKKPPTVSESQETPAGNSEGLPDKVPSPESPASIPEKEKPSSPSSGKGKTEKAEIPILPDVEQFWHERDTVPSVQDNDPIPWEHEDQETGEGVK
FBW7 act: activators of human E3 ligase FBW7. Q969H0. AlphaScreen FBW7–phospho-cyclin E peptide binding, activator screen. normalized activity (activation), % at 26.1 µM. 650,000 tested, 0.13% active; in the data active = normalized activity above about 1.9%;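 also: purified mutant Fbw7 with reduced substrate affinity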
* = called active by the depositor.

Results for CS(=O)(=O)N(CC(=O)NC1CCCC1)c1ccccc1Br ?
MITF inh: -1; TEAD-YAP inh: -6; GPR151 activ: 0; FBW7 act: 0

What do the screens show for `CCn1ncc(Cl)c1C(=O)Nc1cc(Cl)ccc1Cl`?
MITF inh: 4; TEAD-YAP inh: -2; GPR151 activ: -1; FBW7 act: 1.9*

What do the screens show for `O=[N+]([O-])c1nn(-c2ccc(Cl)cc2)n(O)c1=Nc1ccccc1`?
MITF inh: 0; TEAD-YAP inh: 62*; GPR151 activ: 0; FBW7 act: 0

What do the screens show for `COc1ccc(N(Cc2cccs2)C(=O)CCl)cc1`?
MITF inh: 7; TEAD-YAP inh: 23; GPR151 activ: -1; FBW7 act: 0

How did CCOc1cc(C(=O)Nc2ccccc2C(N)=O)cc(OCC)c1OCC do in these assays?
MITF inh: -6; TEAD-YAP inh: 37*; GPR151 activ: 0; FBW7 act: 0

How did CCOc1ccccc1NC(=O)C1=C(C)NC(=O)NC1c1c(OC)ccc2ccccc12 (stereo not given) do in these assays?
MITF inh: 11; TEAD-YAP inh: 3; GPR151 activ: 1; FBW7 act: 0

Results for COc1cc(Nc2nccc(Nc3ccc4c(c3)OCO4)n2)cc(OC)c1OC ?
MITF inh: 3; TEAD-YAP inh: 34*; GPR151 activ: 2; FBW7 act: 0

Results for O=C(O)C1Nc2ccccc2C2C=CCC12 (stereo not given) ?
MITF inh: 75*; TEAD-YAP inh: -6; GPR151 activ: 0; FBW7 act: -2

Results for O=C(N/N=C/c1cccc([N+](=O)[O-])c1O)c1cccc([N+](=O)[O-])c1 ?
MITF inh: 53*; TEAD-YAP inh: 8; GPR151 activ: 0; FBW7 act: -1

What do the screens show for `COc1cc(C(=O)Nc2ncc(Cc3cccc(Cl)c3)s2)cc(OC)c1OC`?
MITF inh: 13; TEAD-YAP inh: 54*; GPR151 activ: 2; FBW7 act: 0

Results for CCOc1ccc(N2C(=O)CC(NCCc3ccccc3)C2=O)cc1 (stereo not given) ?
MITF inh: 5; TEAD-YAP inh: -7; GPR151 activ: 0; FBW7 act: 0

How did CCCC1C(C#N)(C#N)C(C#N)=C(N)C1(C)C(C)=O (stereo not given) do in these assays?
MITF inh: 8; TEAD-YAP inh: 2; GPR151 activ: 1; FBW7 act: 0

Results for Nc1ccc(S(=O)(=O)Nc2nccc(/C=C/c3ccccc3Cl)n2)cc1 ?
MITF inh: 13; TEAD-YAP inh: -6; GPR151 activ: -1; FBW7 act: 0

How did O=C(Nc1nnc(C2CCCCC2)s1)C1CC1 do in these assays?
MITF inh: 7; TEAD-YAP inh: 1; GPR151 activ: 1; FBW7 act: 0

How did COc1ccc(CC(=O)N2CCC(Nc3nc4c(c(=O)[nH]3)CCCC4)CC2)cc1 do in these assays?
MITF inh: 4; TEAD-YAP inh: -1; GPR151 activ: 0; FBW7 act: 0

What do the screens show for `Cc1ccnc(NC(c2ccncc2)c2ccc3cccnc3c2O)c1` (stereo not given)?
MITF inh: 113*; TEAD-YAP inh: 79*; GPR151 activ: 1; FBW7 act: 0

Results for COc1cccc2c1OC1(CCC(C)CC1)N1N=C(c3ccc(C)o3)CC21 (stereo not given) ?
MITF inh: 10; TEAD-YAP inh: 33*; GPR151 activ: -3; FBW7 act: 0

Results for Cc1ccc(C(=O)N/C(=C\c2cccs2)C(=O)N2CCN(C)CC2)cc1C ?
MITF inh: 7; TEAD-YAP inh: 5; GPR151 activ: 0; FBW7 act: 0

Results for Cc1cc(NC(=O)CSC2=Nc3ccccc3C3=NC(C(C)C)C(=O)N23)n[nH]1 (stereo not given) ?
MITF inh: 8; TEAD-YAP inh: 5; GPR151 activ: -1; FBW7 act: 0

How did Cc1ccc(C2=NC(C)(C)N=C2SCC(=O)Nc2ccc3c(c2)OCCO3)cc1 do in these assays?
MITF inh: -10; TEAD-YAP inh: 15; GPR151 activ: 0; FBW7 act: 3.7*

What do the screens show for `CC(=O)NCCNC(=O)c1ccc2c(c1)S(=O)(=O)c1ccccc1C2=O`?
MITF inh: 1; TEAD-YAP inh: -8; GPR151 activ: -1; FBW7 act: 0

How did CCOc1ccc(C(NC(C)=O)c2cc(Cl)c3cccnc3c2O)cc1 (stereo not given) do in these assays?
MITF inh: 3; TEAD-YAP inh: 9; GPR151 activ: 1; FBW7 act: -1

What do the screens show for `CCOc1ccc(CN2CCN(S(=O)(=O)CC)CC2)cc1OC`?
MITF inh: 37; TEAD-YAP inh: -5; GPR151 activ: -1; FBW7 act: 0

What do the screens show for `CCCC(=O)Nc1c(CC)c(CCC)nc2ccccc12`?
MITF inh: 5; TEAD-YAP inh: 3; GPR151 activ: 1; FBW7 act: 0

Results for Cc1noc(C)c1COC(=O)c1ccccc1I ?
MITF inh: -3; TEAD-YAP inh: 2; GPR151 activ: 0; FBW7 act: 0

What do the screens show for `O=[N+]([O-])c1ccc(CN2CCSCC2)cc1`?
MITF inh: 48; TEAD-YAP inh: 5; GPR151 activ: 1; FBW7 act: 0

What do the screens show for `Cc1ccc(-n2ncc3c(N4CCOCC4)ncnc32)cc1Cl`?
MITF inh: -4; TEAD-YAP inh: 92*; GPR151 activ: -3; FBW7 act: 0

What do the screens show for `Cc1[nH]n(-c2ccccc2)c(=O)c1/C=N/NC(=O)c1ccc(O)cc1O`?
MITF inh: 59*; TEAD-YAP inh: 12; GPR151 activ: 3; FBW7 act: 0

How did O=C(NCCN1CCOCC1)c1cccc(-c2ccc(N3CCOCC3)nc2)n1 do in these assays?
MITF inh: -7; TEAD-YAP inh: -1; GPR151 activ: 2; FBW7 act: 0

What do the screens show for `C=CCOc1ccc(C=C2C(=O)NC(=S)NC2=O)cc1`?
MITF inh: 13; TEAD-YAP inh: -2; GPR151 activ: 0; FBW7 act: 0

What do the screens show for `Cc1c(CN2CCC3(CC2)NC(=O)c2ccccc2O3)cnn1C`?
MITF inh: -7; TEAD-YAP inh: 0; GPR151 activ: 1; FBW7 act: 0

What do the screens show for `Nc1ccc2nc(-c3ccc(Cl)cc3)[nH]c2c1`?
MITF inh: 17; TEAD-YAP inh: -54; GPR151 activ: -4; FBW7 act: 1

Results for c1ccc(Nc2cc(Nc3nccc4ccccc34)ncn2)cc1 ?
MITF inh: -10; TEAD-YAP inh: -17; GPR151 activ: 1; FBW7 act: 0

How did CCC(=O)NC(c1ccccc1OC)c1ccc2cccnc2c1O (stereo not given) do in these assays?
MITF inh: 43; TEAD-YAP inh: 44*; GPR151 activ: 1; FBW7 act: -2

What do the screens show for `COC(=O)c1c(OCc2ccsc2)cc(=O)n2c1CCN(C1CCSCC1)CC2`?
MITF inh: 4; TEAD-YAP inh: -12; GPR151 activ: 0; FBW7 act: 0

How did Cc1ccc(S(=O)Cc2ccc(C(=O)N3CCN(C(=O)c4ccco4)CC3)o2)cc1 (stereo not given) do in these assays?
MITF inh: 7; TEAD-YAP inh: 4; GPR151 activ: 0; FBW7 act: 0
